Our source for the growth values is PubChem BioAssay (NCI).

“And” between values parts separate entries of the source, which are not always exact repeats. Equal values may be shown once. Compounds without any hit were thinned out: in the full panel of roughly 83,000, 20% have a hit.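 The test compound was applied at a single concentration to cells in 96-well plates for 48 hours, and percent growth was recorded.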 A number with no mark means an inactive call. The source made the active and inactive calls. The calls were made as follows: active = growth percent below 10; inactive = the rest.

This assay has as its system MDA-MB-468 breast. As to the kind of experiment: NCI-60 one-dose screen, 48 h (100 = growth as untreated, 0 = no growth, -100 = all killed). The following applies: 10 µM unless noted.

Consider `Cc1ccc(Nc2nnc(-c3cc(-c4ccncc4)n(-c4ccccc4)n3)s2)cc1`, for which the growth is 48.7%. For the compound `O=c1ccc2nc(-c3ccccc3)nn(-c3ccccn3)c-2c1`, the growth is -65.2% (active). For `Cc1ccc(SC2c3ccc(C)cc3Oc3nc(N)c(C#N)c(N)c32)cc1` (stereo not given), the growth is -36.5% (active). With `CCC(C)/C(=C\C#N)NCCCN/C(=C/C#N)C(C)CC` (stereo not given), the growth was 108%. For the compound `Oc1cccnc1CN1CCOCC1`, the growth is 97.2% and 102%. The same measure for `Cc1cc(NS(=O)(=O)c2ccc(-c3cnc(C4CC4)o3)cc2)ccc1I`: 3.98% (active); for `CCCCCCCc1n(Cc2ccc3ccccc3c2)c2ccccc2[n+]1Cc1ccc2ccccc2c1`: -69.6% (active). The same measure for `COc1ccc(CN2c3ccccc3CCc3ccccc32)cc1F`: 4.48% (active). To `Cc1cc(N=O)cc(C(C)(C)C)c1O` belongs 91%; to `COc1ccccc1S(=O)(=O)Nc1ccc2c3c(cc(-c4cnn(C)c4)nc13)C(=O)N2C`, 23.1%. For `COc1cc(NCCN=C(N)NC(N)=NC(C)C)c2ncccc2c1`, the growth is -46.5% (active). Take `COc1ccc([C@@H]2[C@@H](O)C(=O)N2c2cc(OC)c(OC)c(OC)c2)cc1Cl`: the growth was 22.8%. With `CCOC(=O)/C=C/C(=O)[C@H](CC(C)C)NC(=O)[C@H](Cc1ccccc1)NC(=O)OCc1ccccc1`, the growth is -21.5% (active). To `C=C1C(=O)O[C@H]2[C@H]1CC/C(COC(=O)NCCc1ccc(OC)c(OC)c1)=C\CC[C@@]1(C)O[C@@H]21` belongs 16.9%; to `c1ccc2c(c1)oc1cc3sccc3nc12`, 102%; to `CNCCNc1nc2ccccc2c2c(=O)c3cc(F)ccc3sc12`, 51.6%. The same measure for `CCOC(=O)c1nc2c3ccccc3cnn2c1C(=O)c1ccc(OC)cc1`: 105%. In the case of `CN(CC(=O)N(Cc1ccc(C2CCCCC2)cc1)c1ccc(C(=O)O)cc1)S(=O)(=O)c1c(F)c(F)c(F)c(F)c1F`, the growth was -86.6% (active). To `O=C(O)c1ccccc1.[Ag]` belongs 90.4%. To `Brc1ccc(-c2cc(-c3ccc4c(c3)OC=CO4)n[nH]2)s1` belongs -13.5% (active); to `CCOC(=O)c1c(Nc2ccccc2)nn2c(N)c(C#N)c(-c3ccc(OC)cc3)nc12`, 73.1%; to `OCc1cccc(-c2ccc3ncc(-c4nc(NC5CC5)ncc4F)n3c2)c1`, -39.1% (active).

As to `COc1cc2cc(NCc3ccncc3)nc(C)c2cc1OC`, the growth was 87.7%. To `COc1c(B(O)O)cccc1-c1nc2ccc3[nH]ncc3c2c2c1CCCC2` belongs 34%.

With `O=c1n(Cc2ccc3ccccc3c2)ccn1Cc1ccc2ccccc2c1`, the growth is 94.3%.
